Here are results for eight molecules from PubChem BioAssay (NCI).

Test systems include EKVX NSCLC; SN12C renal; UO-31 renal; TK-10 renal; ACHN renal; CAKI-1 renal; CCRF-CEM leukemia; MOLT-4 leukemia; SR leukemia; RPMI-8226 leukemia; OVCAR-8 ovarian; OVCAR-5 ovarian; OVCAR-4 ovarian; SK-OV-3 ovarian; IGROV1 ovarian; OVCAR-3 ovarian; HS 578T breast; NCI/ADR-RES ovarian; T-47D breast; A498 renal.
What all share (test): NCI-60 one-dose screen, 48 h (100 = growth as untreated, 0 = no growth, -100 = all killed)
Holding throughout (settings): 10 µM unless noted

This is part of a sample that, as a whole, favours compounds with a hit. Of some 83,000 tested, about 20% had one in any assay.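 Note: values are percent growth. 100 is the growth of untreated cells, values between 100 and 0 indicate rising inhibition; between -100 and 0 indicates cell death.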 Unmarked numbers belong to inactive results. Calls of active or inactive are those of the source. Rule for the calls: active = growth percent below 10; inactive = the rest.

Take `COc1cc(/C=C/C(=O)c2cc(OC)c(OC)c(OC)c2)ccc1OCc1ccc(F)cc1`: the growth in the assay with EKVX NSCLC was 51.2%; in the assay with SN12C renal it was 67.9%; in the assay on UO-31 renal, 45.4%; with TK-10 renal, 159%; in the assay with ACHN renal it was 64.8%; in the assay on CAKI-1 renal, 45.8%. In addition, the growth in the assay on CCRF-CEM leukemia is 5.5% (active); with MOLT-4 leukemia it was 46.2%; with SR leukemia it was 16.3%; in the assay with RPMI-8226 leukemia it was -16.1% (active); in the assay on OVCAR-8 ovarian, 15.4%; in the assay on OVCAR-5 ovarian, 57.7%. Also, the growth with OVCAR-4 ovarian was 46.9%; in the assay on SK-OV-3 ovarian, 45.5%; with IGROV1 ovarian, 40.7%; in the assay with OVCAR-3 ovarian, 38.2%; in the assay with HS 578T breast, 89.7%; in the assay with NCI/ADR-RES ovarian it was 20%. Also, in the assay with T-47D breast, the growth is 38.3%.

With `O=[N+]([O-])c1ccc(O)c2ncccc12`, the growth was 26.2% with EKVX NSCLC; 42.1% with SN12C renal; 31.4% in the assay with UO-31 renal; 55.6% with TK-10 renal; 23.7% in the assay with ACHN renal; 30.5% in the assay on CAKI-1 renal. In addition, the growth in the assay with A498 renal is 55.7%; in the assay with CCRF-CEM leukemia, 17.7%; in the assay on MOLT-4 leukemia, 19.9%; in the assay on SR leukemia, 14.6%; with RPMI-8226 leukemia it was 22.1%; in the assay with OVCAR-5 ovarian it was 40.1%. In addition, the growth is 40.8% in the assay with OVCAR-4 ovarian; 58.7% with SK-OV-3 ovarian; 23.6% in the assay on IGROV1 ovarian; 11.4% with OVCAR-3 ovarian; 47.3% in the assay with HS 578T breast; 15.5% with NCI/ADR-RES ovarian. For the same molecule, the growth in the assay with T-47D breast is 25.9%.

Regarding `COc1ccc(/C=N/NC(=O)c2[nH]c3ccc(Br)cc3c2-c2ccccc2)o1`, the growth in the assay on EKVX NSCLC is 37.8%; in the assay on SN12C renal, 43.3%; in the assay on UO-31 renal it was 46.1%; in the assay with TK-10 renal, 94.5%; in the assay on ACHN renal, 28.1%; with CAKI-1 renal, 26.3%. Also, the growth is 15.4% in the assay with CCRF-CEM leukemia; 17% with MOLT-4 leukemia; 17.7% with SR leukemia; 12.5% in the assay with RPMI-8226 leukemia; -12.2% (active) in the assay with OVCAR-8 ovarian; 39.9% with OVCAR-5 ovarian. The growth is 68% with OVCAR-4 ovarian; 38.1% in the assay on SK-OV-3 ovarian; 19.7% in the assay with IGROV1 ovarian; 16.6% in the assay with OVCAR-3 ovarian; 11.5% with HS 578T breast; 19.9% in the assay with NCI/ADR-RES ovarian. In the assay with T-47D breast, the growth was 78.4%.

Regarding `COc1ccc(C(=O)/C=C/c2ccc(OCc3ccc(Cl)cc3)c(OC)c2)cc1OC`, the growth in the assay on EKVX NSCLC was 62.2%; with SN12C renal, 76.6%; with UO-31 renal, 54.1%; in the assay on TK-10 renal it was 110%; in the assay on ACHN renal, 73.4%; with CAKI-1 renal, 59.7%. For the same molecule, the growth with CCRF-CEM leukemia was 22.5%; with MOLT-4 leukemia it was 38.6%; with SR leukemia, 7.68% (active); in the assay with RPMI-8226 leukemia it was -2.25% (active); in the assay on OVCAR-8 ovarian, 58.4%; with OVCAR-5 ovarian, 100%. The growth was 68.6% with OVCAR-4 ovarian; 82.9% in the assay with SK-OV-3 ovarian; 73.5% in the assay on IGROV1 ovarian; 78.5% in the assay on OVCAR-3 ovarian; 82% in the assay on HS 578T breast; 55.2% in the assay on NCI/ADR-RES ovarian. Further, the growth in the assay on T-47D breast was 50.6%.

In the case of `C#Cc1nc(C2=C(C)C(=O)/C(=N/OC(C)=O)C2)cs1`, the growth in the assay with EKVX NSCLC was 97.5%; with SN12C renal, 99%; in the assay with UO-31 renal, -92.1% (active); in the assay with TK-10 renal, 151%; with ACHN renal, 26.3%; in the assay with CAKI-1 renal it was 58.5%. Further, the growth is 80.8% with CCRF-CEM leukemia; 87.7% in the assay on MOLT-4 leukemia; 13.4% in the assay on SR leukemia; 32.3% in the assay with RPMI-8226 leukemia; 78.3% with OVCAR-8 ovarian; 99.4% in the assay with OVCAR-5 ovarian. Also, the growth with OVCAR-4 ovarian was 89.9%; in the assay with SK-OV-3 ovarian, 104%; in the assay with IGROV1 ovarian, -37.2% (active); in the assay on OVCAR-3 ovarian it was 111%; with HS 578T breast it was 90.7%; in the assay on NCI/ADR-RES ovarian, 1.61% (active). Further, the growth in the assay with T-47D breast was 79.9%.

Consider `COC(=O)c1ccc(NC(=S)N2CCc3ccc([N+](=O)[O-])cc3C2)cc1O`, for which the growth is 99.2% in the assay on EKVX NSCLC; 99.8% in the assay with SN12C renal; 85.5% with UO-31 renal; 137% in the assay on TK-10 renal; 95.4% with ACHN renal; 92.7% in the assay with CAKI-1 renal. In addition, the growth is 94.9% in the assay on CCRF-CEM leukemia; 91.7% in the assay on MOLT-4 leukemia; 95.5% with SR leukemia; 101% in the assay on RPMI-8226 leukemia; 101% with OVCAR-8 ovarian; 103% in the assay on OVCAR-5 ovarian. Moreover, the growth is 112% in the assay with OVCAR-4 ovarian; 98.4% in the assay on SK-OV-3 ovarian; 99% in the assay with IGROV1 ovarian; 116% with OVCAR-3 ovarian; 102% in the assay with HS 578T breast; 107% in the assay with NCI/ADR-RES ovarian. Also, the growth with T-47D breast is 103%.

In the case of `Cc1sc2nc(NCc3ccccc3Cl)[nH]c(=O)c2c1C`, the growth with EKVX NSCLC was 98.1%; with SN12C renal, 93.8%; in the assay with UO-31 renal, 94.5%; in the assay with TK-10 renal, 112%; with ACHN renal, 94.8%; in the assay on CAKI-1 renal, 87.2%. The growth with A498 renal is 81.3%; in the assay with CCRF-CEM leukemia it was 65.3%; in the assay on MOLT-4 leukemia, 69.7%; in the assay with SR leukemia, 50.2%; in the assay on RPMI-8226 leukemia it was 82.8%; in the assay on OVCAR-5 ovarian, 102%. The growth in the assay with OVCAR-4 ovarian is 101%; with SK-OV-3 ovarian, 114%; with IGROV1 ovarian, 90.6%; in the assay on OVCAR-3 ovarian, 123%; in the assay on HS 578T breast it was 99%; with T-47D breast, 94.6%.

As to `O=c1/c(=C\c2ccc(-c3ccccc3)o2)sc2nc(-c3ccccc3)nn12`, the growth in the assay on EKVX NSCLC was 99.9%; in the assay with SN12C renal it was 97.3%; in the assay with UO-31 renal it was 89%; in the assay on TK-10 renal it was 95.1%; in the assay on ACHN renal, 102%; with CAKI-1 renal it was 96.4%. In addition, the growth with A498 renal was 84.3%; in the assay with CCRF-CEM leukemia it was 101%; in the assay on MOLT-4 leukemia, 108%; with SR leukemia, 102%; with RPMI-8226 leukemia it was 102%; with OVCAR-5 ovarian, 104%. Besides, the growth is 107% with OVCAR-4 ovarian; 105% with SK-OV-3 ovarian; 103% with IGROV1 ovarian; 95.4% in the assay with HS 578T breast; 92.9% in the assay on T-47D breast.
